In PubChem BioAssay (NCI):
The panel holds about 83,000 compounds, 20% with a hit somewhere; the sample as a whole holds those more often.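 A percent growth of 40 corresponds to 60% growth inhibition; 0 means no net growth; -100 means all cells died. Active threshold: below 10.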 Active and inactive are the calls of the source.

Columns and labels:
Assay in all cases: NCI-60 one-dose screen, 48 h (100 = growth as untreated, 0 = no growth, -100 = all killed)
Conditions in all cases: 10 µM unless noted
SK-MEL-2 melanoma = test system: SK-MEL-2 melanoma
EKVX NSCLC = test system: EKVX NSCLC
SN12C renal = test system: SN12C renal
UO-31 renal = test system: UO-31 renal
TK-10 renal = test system: TK-10 renal
ACHN renal = test system: ACHN renal
CAKI-1 renal = test system: CAKI-1 renal
CCRF-CEM leukemia = test system: CCRF-CEM leukemia
MOLT-4 leukemia = test system: MOLT-4 leukemia
A498 renal = test system: A498 renal

Measured: growth

NC(=S)N/N=C/c1ncccc1O
active: UO-31 renal 1.36% | CCRF-CEM leukemia 1.76% | MOLT-4 leukemia 4.88%
inactive: SK-MEL-2 melanoma 103% | EKVX NSCLC 44.1% | SN12C renal 20.5% | TK-10 renal 71.2% | ACHN renal 10.7% | CAKI-1 renal 15.1%

CC(C)(C)c1ccc(CCO)cc1
inactive: SK-MEL-2 melanoma 92.3% | EKVX NSCLC 89.6% | SN12C renal 91.8% | UO-31 renal 78.8% | TK-10 renal 93.7% | ACHN renal 107% | A498 renal 118% | CCRF-CEM leukemia 87.2% | MOLT-4 leukemia 99.1%

NC(=Nc1nc(-c2ccccn2)cc2ccccc12)c1ccccn1
inactive: SK-MEL-2 melanoma 66.5% | EKVX NSCLC 16.5% | SN12C renal 26.2% | TK-10 renal 31.5%
active: UO-31 renal 2.9% | ACHN renal 8.11% | CAKI-1 renal 2.97% | CCRF-CEM leukemia 0.348% | MOLT-4 leukemia -3.87%

O=C1/C(=C\c2ccc([N+](=O)[O-])cc2)CS(=O)(=O)C/C1=C/c1ccc([N+](=O)[O-])cc1
active: SK-MEL-2 melanoma -35.9% | EKVX NSCLC -63.4% | SN12C renal -41.1% | UO-31 renal -95.4% | TK-10 renal -99% | ACHN renal -98.8% | CAKI-1 renal -92.3% | CCRF-CEM leukemia -31.6% | MOLT-4 leukemia -34.7%

O=C1C=CC(=O)N1c1ccccc1
inactive: SK-MEL-2 melanoma 103% | EKVX NSCLC 99.6% | SN12C renal 84.4% | UO-31 renal 87.4% | TK-10 renal 105% | MOLT-4 leukemia 42.2%
active: ACHN renal -37.3%

COC1CC(C)C(OC)c2cc(O)cc(c2O)NC(=O)/C(C)=C/C=C\C(C)C(OC(N)=O)/C(C)=C\C(C)C1OC (stereo unspecified)
inactive: SK-MEL-2 melanoma 39.4% | EKVX NSCLC 41% | SN12C renal 30.3% | TK-10 renal 68% | ACHN renal 28.5% | CAKI-1 renal 54.2%
active: UO-31 renal -70.9% | CCRF-CEM leukemia -30.7% | MOLT-4 leukemia -23.4%

c1ccc(-c2cccc(-c3ccccn3)n2)nc1
inactive: SK-MEL-2 melanoma 16.6% | EKVX NSCLC 15.8% | SN12C renal 10.5% | TK-10 renal 32.9% | ACHN renal 14% | A498 renal 44.2%
active: UO-31 renal 9.63% | CCRF-CEM leukemia 5.02% | MOLT-4 leukemia 3.3%

CC(C)=C1C=C2CC[C@@H]3[C@](C)(CCC[C@@]3(C)C(=O)O)[C@H]2CC1
inactive: SK-MEL-2 melanoma 109% | EKVX NSCLC 93.4% | SN12C renal 106% | UO-31 renal 88.9% | TK-10 renal 93.2% | CAKI-1 renal 99.6% | A498 renal 109% | CCRF-CEM leukemia 106% | MOLT-4 leukemia 96.6%

[Cl-].[Rh+3].c1ccc(-c2ccnc3c2ccc2c(-c4ccccc4)ccnc23)cc1.c1ccc(-c2ccnc3c2ccc2c(-c4ccccc4)ccnc23)cc1.c1ccc(-c2ccnc3c2ccc2c(-c4ccccc4)ccnc23)cc1
inactive: SK-MEL-2 melanoma 95.9% | EKVX NSCLC 81.1% | SN12C renal 85.8% | UO-31 renal 51.4% | TK-10 renal 107% | ACHN renal 93.6% | CAKI-1 renal 86.1% | MOLT-4 leukemia 104%

Cn1c(-c2ccccc2)c(/C=C/C2=[N+](C)c3ccccc3C2(C)C)c2ccccc21
inactive: EKVX NSCLC 20% | UO-31 renal 74% | ACHN renal 18.2% | CAKI-1 renal 35.6%
active: SK-MEL-2 melanoma 6.41% | SN12C renal 7.02% | TK-10 renal 3.06% | MOLT-4 leukemia -10.6%

O=C1/C(=C/c2ccccc2)CCC/C1=C\c1ccccc1
inactive: SK-MEL-2 melanoma 99.7% | EKVX NSCLC 96.1% | SN12C renal 93.2% | UO-31 renal 88.1% | TK-10 renal 104% | ACHN renal 95.6% | CAKI-1 renal 84.3% | MOLT-4 leukemia 73%

O=C1C=CC(O)=CC1=P(c1ccccc1)(c1ccccc1)c1ccccc1
inactive: SK-MEL-2 melanoma 82.6% | EKVX NSCLC 93.8% | SN12C renal 89.4% | UO-31 renal 71.8% | TK-10 renal 96.3% | ACHN renal 99.2% | CAKI-1 renal 86.2% | CCRF-CEM leukemia 86.9% | MOLT-4 leukemia 101%

CCN1CCCC(Nc2cc(C)nc(/N=C(/N)Nc3ccc(Cl)c(Cl)c3)n2)C1 (stereo unspecified)
active: SK-MEL-2 melanoma -72.7% | SN12C renal 1.64% | UO-31 renal -81.4% | TK-10 renal -88.6% | ACHN renal -25.1% | CAKI-1 renal -40.6% | CCRF-CEM leukemia -16.4% | MOLT-4 leukemia -35.4%
inactive: EKVX NSCLC 31.4%

O=C(Nc1ccc(Cl)c(Cl)c1)Nc1ccccc1O
inactive: SK-MEL-2 melanoma 77% | EKVX NSCLC 80.4% | SN12C renal 76.4% | UO-31 renal 55.8% | TK-10 renal 116% | ACHN renal 76.5% | A498 renal 106% | CCRF-CEM leukemia 37.1% | MOLT-4 leukemia 61.1%

COc1ccc2nc3cc([N+](=O)[O-])ccc3c(NNc3ccccc3)c2c1
inactive: SK-MEL-2 melanoma 74.9% | EKVX NSCLC 83.1% | SN12C renal 92.4% | UO-31 renal 91.4% | TK-10 renal 60% | ACHN renal 68.7% | CAKI-1 renal 86.1% | CCRF-CEM leukemia 90.6% | MOLT-4 leukemia 128%

c1ccc(C2NCCNC2c2ccccc2)cc1 (stereo unspecified)
inactive: SK-MEL-2 melanoma 98.7% | EKVX NSCLC 103% | SN12C renal 102% | UO-31 renal 80.9% | TK-10 renal 110% | CAKI-1 renal 97.6% | A498 renal 80.6% | CCRF-CEM leukemia 104% | MOLT-4 leukemia 99.7%

Cc1nc(Sc2nc3ccc([N+](=O)[O-])cc3s2)sc1C
active: SN12C renal -29.4% | CCRF-CEM leukemia -13.5% | MOLT-4 leukemia -7.45%
inactive: SK-MEL-2 melanoma 15.4% | EKVX NSCLC 88.5% | UO-31 renal 23.5% | TK-10 renal 19.3% | CAKI-1 renal 28.5% | A498 renal 46.5%

CCC(=O)c1cc([N+](=O)[O-])c(Br)s1
inactive: SK-MEL-2 melanoma 106% | EKVX NSCLC 104% | SN12C renal 103% | UO-31 renal 74.7% | TK-10 renal 96.6% | CAKI-1 renal 95.8% | A498 renal 87% | MOLT-4 leukemia 33.9%
active: CCRF-CEM leukemia 1.7%

Cc1ccc(NC2=CC(=O)C(=O)c3ccccc32)cc1
active: SK-MEL-2 melanoma 4.01% | SN12C renal -39.2% | UO-31 renal -18.4%
inactive: EKVX NSCLC 73% | TK-10 renal 42.4% | ACHN renal 21.9% | CAKI-1 renal 35.5% | A498 renal 63.2% | MOLT-4 leukemia 28.7%

O=C(c1ccccc1)c1ccc(O)c2ncccc12
active: UO-31 renal 7.3% | CAKI-1 renal 8.47%
inactive: SK-MEL-2 melanoma 43% | EKVX NSCLC 51.1% | SN12C renal 31.6% | TK-10 renal 83.1% | A498 renal 53.1% | CCRF-CEM leukemia 29.5% | MOLT-4 leukemia 21.2%

Cc1nn(CCO)c(C)c1N=[N+]([O-])c1c(C)nn(CCO)c1C
inactive: SK-MEL-2 melanoma 58.1% | EKVX NSCLC 23.4% | SN12C renal 60%
active: UO-31 renal -93.6% | TK-10 renal -46.9% | ACHN renal -42.8% | CCRF-CEM leukemia 1.91%

Cc1cc(C(=C2C=CC(=Nc3ccccc3)C=C2)c2ccc(Nc3ccccc3)cc2)ccc1N
active: SK-MEL-2 melanoma -87.4% | EKVX NSCLC -42.7% | SN12C renal -63.5% | UO-31 renal -67.4% | TK-10 renal -64.7% | ACHN renal -89.8% | CAKI-1 renal -56.6% | A498 renal -78.8%
inactive: MOLT-4 leukemia 22.2%

COC1=CC(=O)c2c(O)c3c(c(O)c2C1=O)CC(C)(O)OC3 (stereo unspecified)
inactive: EKVX NSCLC 23.2% | SN12C renal 34.7% | UO-31 renal 33.8% | TK-10 renal 66.1% | ACHN renal 27.6% | CAKI-1 renal 34.4% | CCRF-CEM leukemia 19.5% | MOLT-4 leukemia 14.5%
active: SK-MEL-2 melanoma -6.4%

O=[N+]([O-])CC(O)c1ccccc1 (stereo unspecified)
inactive: SK-MEL-2 melanoma 120% | EKVX NSCLC 113% | SN12C renal 101% | UO-31 renal 96.8% | TK-10 renal 111% | ACHN renal 102% | CAKI-1 renal 95.9% | MOLT-4 leukemia 98.6%

S=C=Nc1ccc(N2CCOCC2)cc1
inactive: SK-MEL-2 melanoma 97.8% | EKVX NSCLC 91.7% | SN12C renal 104% | UO-31 renal 84.5% | TK-10 renal 93.2% | CAKI-1 renal 95.9% | A498 renal 96.5% | CCRF-CEM leukemia 80.6% | MOLT-4 leukemia 92.5%

COc1cc(/C=C/c2ccnc3ccccc23)cc(OC)c1OC
inactive: SK-MEL-2 melanoma 12.2% | EKVX NSCLC 55.3% | SN12C renal 31% | UO-31 renal 37% | TK-10 renal 70.1% | CAKI-1 renal 24.3% | A498 renal 18% | CCRF-CEM leukemia 43.5% | MOLT-4 leukemia 14.9%

COc1ccc2c(c1)c(CC(=O)O)c(C)n2C(=O)c1ccc(Cl)cc1
inactive: SK-MEL-2 melanoma 106% | EKVX NSCLC 95.9% | SN12C renal 97.4% | UO-31 renal 65.6% | CAKI-1 renal 88.1% | A498 renal 81.9% | CCRF-CEM leukemia 89.7% | MOLT-4 leukemia 113%

CCN(CC)CC(O)c1cc(-c2ccc(Cl)cc2)nc2cc(Cl)ccc12 (stereo unspecified)
inactive: SK-MEL-2 melanoma 22.7% | SN12C renal 29.6% | UO-31 renal 35.2% | TK-10 renal 20.6% | A498 renal 64.6%
active: ACHN renal 7.25% | CAKI-1 renal -16.5% | CCRF-CEM leukemia 3.88% | MOLT-4 leukemia -18.3%

CC1(C)OCC(COC(c2ccccc2)(c2ccccc2)c2ccccc2)O1 (stereo unspecified)
inactive: SK-MEL-2 melanoma 83.3% | SN12C renal 102% | UO-31 renal 85.7% | TK-10 renal 88.5% | ACHN renal 97.6% | CAKI-1 renal 89.1% | A498 renal 57.2% | CCRF-CEM leukemia 102% | MOLT-4 leukemia 93.1%

O=[N+]([O-])c1ccc(C(Br)c2ccc([N+](=O)[O-])cc2)cc1
inactive: SK-MEL-2 melanoma 97.6% | SN12C renal 54.9% | UO-31 renal 47.4% | TK-10 renal 97.5% | ACHN renal 98.3% | CAKI-1 renal 92.2% | A498 renal 101% | CCRF-CEM leukemia 16.3% | MOLT-4 leukemia 12.5%
